# The campaign covered roughly 5,500 compounds. About 2,000 (36%) were called active. Another 18% or so got no clear call; they are omitted. Some of the results follow. Unmarked numbers belong to inactive results. Cut-off read from the data, not from the text of the source: active = normalized growth mostly below about 0.91 (no sharp cut-off); inconclusive = no clear call, values can overlap the other calls; inactive = mostly above about 0.92.
# Assay: chemical genetic growth profiling, strain panel (AID 1159580);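 note: tested at 20 µM; growth read once vehicle control cultures reached saturation at 30 °C; 1 = growth at the plate median or of vehicle wells; lower values mean less growth of the strain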
# Settings: S. cerevisiae deletion strains, growth OD
smiles,measurement,setting,value
O=C(O[C@@H]1Cc2c(O)cc(O)cc2O[C@@H]1c1cc(O)c(O)c(O)c1-c1c([C@H]2Oc3cc(O)cc(O)c3C[C@H]2O)cc(O)c(O)c1O)c1cc(O)c(O)c(O)c1,normalized growth,"locus YAL013W, strain DEP1, stronger effect = lower value",0.0787 (active)
same,normalized growth,"locus YAL021C, strain ccr4, stronger effect = lower value",0.962
same,normalized growth,"locus YAL026C, strain drs2, stronger effect = lower value",0.965
same,normalized growth,"locus YAL030W, strain snc1, stronger effect = lower value",1.01
same,normalized growth,"locus YBL061C, strain skt5, stronger effect = lower value",0.997
same,normalized growth,"locus YBR009C, strain hhf1, stronger effect = lower value",0.979
same,normalized growth,"locus YBR021W, strain FUR4, stronger effect = lower value",1.03
same,normalized growth,"locus YBR023C, strain chs3, stronger effect = lower value",0.936
same,normalized growth,"locus YBR171W, strain sec66, stronger effect = lower value",1.02
same,normalized growth,"locus YBR229C, strain ROT2, stronger effect = lower value",0.387 (active)
same,normalized growth,"locus YBR231C, strain swc5, stronger effect = lower value",0.873 (active)
same,normalized growth,"locus YBR279W, strain paf1, stronger effect = lower value",0.978
same,normalized growth,"locus YCL011C, strain gbp2, stronger effect = lower value",0.988
same,normalized growth,"locus YCL016C, strain dcc1, stronger effect = lower value",0.988
same,normalized growth,"locus YCL029C, strain bik1, stronger effect = lower value",0.643 (active)
same,normalized growth,"locus YCL061C, strain MRC1, stronger effect = lower value",0.993
same,normalized growth,"locus YCL069W, strain vba3, stronger effect = lower value",1.01
same,normalized growth,"locus YCR088W, strain abp1, stronger effect = lower value",1.03
same,normalized growth,"locus YDL005C, strain med2, stronger effect = lower value",1.03
same,normalized growth,"locus YDL035C, strain GPR1, stronger effect = lower value",0.0755 (active)
same,normalized growth,"locus YDL040C, strain nat1, stronger effect = lower value",1
same,normalized growth,"locus YDL074C, strain BRE1, stronger effect = lower value",0.204 (active)
same,normalized growth,"locus YDL101C, strain DUN1, stronger effect = lower value",0.113 (active)
same,normalized growth,"locus YDL134C, strain PPH21, stronger effect = lower value",0.09 (active)
same,normalized growth,"locus YDL185W, strain tfp1, stronger effect = lower value",0.928
same,normalized growth,"locus YDL192W, strain arf1, stronger effect = lower value",0.553 (active)
same,normalized growth,"locus YDR001C, strain nth1, stronger effect = lower value",1.03
same,normalized growth,"locus YDR069C, strain doa4, stronger effect = lower value",0.893 (active)
same,normalized growth,"locus YDR101C, strain arx1, stronger effect = lower value",0.772 (active)
same,normalized growth,"locus YDR137W, strain rgp1, stronger effect = lower value",0.984
same,normalized growth,"locus YDR159W, strain sac3, stronger effect = lower value",1.14 [resistant] (active)
same,normalized growth,"locus YDR162C, strain NBP2, stronger effect = lower value",0.0726 (active)
same,normalized growth,"locus YDR195W, strain ref2",1.07
same,normalized growth,"locus YDR297W, strain sur2, stronger effect = lower value",0.981
same,normalized growth,"locus YDR318W, strain mcm21, stronger effect = lower value",0.61 (active)
same,normalized growth,"locus YDR334W, strain swr1, stronger effect = lower value",0.985
same,normalized growth,"locus YDR335W, strain msn5, stronger effect = lower value",0.979
same,normalized growth,"locus YDR388W, stronger effect = lower value",0.737 (active)
same,normalized growth,"locus YDR392W, strain spt3, stronger effect = lower value",1.02
same,normalized growth,"locus YDR502C, strain sam2, stronger effect = lower value",0.362 (active)
same,normalized growth,"locus YEL003W, strain gim4, stronger effect = lower value",0.968
same,normalized growth,"locus YEL037C, strain rad23, stronger effect = lower value",1
same,normalized growth,"locus YEL061C, strain CIN8 (second series), stronger effect = lower value",1.02
same,normalized growth,"locus YER015W, strain faa2, stronger effect = lower value",0.892 (active)
same,normalized growth,"locus YER016W, strain bim1, stronger effect = lower value",1.01
same,normalized growth,"locus YER110C, stronger effect = lower value",0.992
same,normalized growth,"locus YER111C, strain swi4, stronger effect = lower value",0.963
same,normalized growth,"locus YER155C, strain BEM2 (second series), stronger effect = lower value",1.03
same,normalized growth,"locus YER155C, strain BEM2, stronger effect = lower value",0.523 (active)
same,normalized growth,"locus YER167W, strain BCK2, stronger effect = lower value",0.295 (active)
same,normalized growth,"locus YFR010W, strain ubp6, stronger effect = lower value",0.986
same,normalized growth,"locus YGL078C, strain dbp3, stronger effect = lower value",0.983
same,normalized growth,"locus YGL086W, strain mad1, stronger effect = lower value",0.308 (active)
same,normalized growth,"locus YGL167C, strain pmr1, stronger effect = lower value",1
same,normalized growth,"locus YGL173C, strain kem1, stronger effect = lower value",0.961
same,normalized growth,"locus YGL227W, strain vid30, stronger effect = lower value",1.04
same,normalized growth,"locus YGL240W, strain doc1, stronger effect = lower value",1.09
same,normalized growth,"locus YGL248W, strain PDE1, stronger effect = lower value",0.146 (active)
same,normalized growth,"locus YGL253W, strain hxk2, stronger effect = lower value",1.01
same,normalized growth,"locus YGR078C, strain PAC10, stronger effect = lower value",0.414 (active)
same,normalized growth,"locus YGR135W, strain pre9, stronger effect = lower value",0.429 (active)
same,normalized growth,"locus YGR229C, strain SMI1, stronger effect = lower value",0.0837 (active)
same,normalized growth,"locus YGR252W, strain gcn5, stronger effect = lower value",0.516 (active)
same,normalized growth,"locus YHR013C, strain ard1, stronger effect = lower value",0.937
same,normalized growth,"locus YHR027C, strain rpn1, stronger effect = lower value",0.911 (active)
same,normalized growth,"locus YHR030C, strain SLT2, stronger effect = lower value",0.219 (active)
same,normalized growth,"locus YHR079C, strain IRE1 (second series), stronger effect = lower value",0.626 (active)
same,normalized growth,"locus YHR094C, strain hxt1, stronger effect = lower value",0.888 (active)
same,normalized growth,"locus YHR129C, strain ARP1, stronger effect = lower value",0.205 (active)
same,normalized growth,"locus YHR142W, strain chs7, stronger effect = lower value",0.969
same,normalized growth,"locus YHR200W, strain rpn10, stronger effect = lower value",0.569 (active)
same,normalized growth,"locus YIL066C, strain RNR3, stronger effect = lower value",0.0703 (active)
same,normalized growth,"locus YIL073C, strain SPO22, stronger effect = lower value",0.15 (active)
same,normalized growth,"locus YIL125W, strain kgd1, stronger effect = lower value",1.02
same,normalized growth,"locus YIR030C, strain dcg1, stronger effect = lower value",0.863 (active)
same,normalized growth,"locus YJL092W, strain hpr5, stronger effect = lower value",1.03
same,normalized growth,"locus YJL095W, strain BCK1 (second series), stronger effect = lower value",0.991
same,normalized growth,"locus YJL095W, strain BCK1, stronger effect = lower value",0.107 (active)
same,normalized growth,"locus YJL115W, strain asf1, stronger effect = lower value",1.03
same,normalized growth,"locus YJL129C, strain trk1, stronger effect = lower value",1.06
same,normalized growth,"locus YJL134W, strain LCB3, stronger effect = lower value",0.432 (active)
same,normalized growth,"locus YJL154C, strain vps35, stronger effect = lower value",1.02
same,normalized growth,"locus YJL164C, strain tpk1, stronger effect = lower value",0.941
same,normalized growth,"locus YJL166W, strain qcr8, stronger effect = lower value",0.984
same,normalized growth,"locus YJL168C, strain set2, stronger effect = lower value",0.934

# — PubChem BioAssay AID1159580 (chemical genetic matrix, 2015)
